Laboratory results: PubChem BioAssay (EPA / NIEHS)
Where “and” joins values, the source holds several entries; their conditions need not be identical. Equal entries are not always repeated. Inconclusive results are not listed. Calls of active or inactive are those of the source. The calls were made as follows, unless noted: active = hit-call score of the fitted dose curve at least 0.9, where 1 is the maximum; inactive = score below 0.9.

Legend:
[1] = BSK_4H_Eotaxin3: BioMAP Diversity Plus: 4H Assay for Eotaxin 3 Biomarker Activity (AID 2283000); details: primary human endothelial cells (HUVEC); actives raise or lower the signal
In short: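 Eotaxin-3 (CCL26) levels were measured by ELISA in HUVEC primary cultures 24 h post-dosing. Gain or loss of signal was fitted in both directions, with DMSO serving as baseline and negative control.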

[2] = molecular target: human Peroxisome Proliferator-activated Receptor alpha (PPARa), PPARA (gene 5465) (UniProt Q07869); experiment: ATG_PPARa_TRANS: Attagene TRANS-FACTORIAL HepG2 Assay for human Peroxisome Proliferator-activated Receptor alpha (PPARa) (AID 2283001; active = hit-call score of the fitted dose curve at least 0.9, where 1 is the maximum)
In short: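 Reporter transcripts from GAL4-UAS units in transfected HepG2 were quantified 24 h after dosing. Detection used reverse transcription, PCR, fluorescent primer extension and capillary electrophoresis, with DMSO as baseline.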

[3] = read-out: Intercellular Adhesion Molecule 1 (ICAM1), ICAM1 (gene 3383); experiment: BSK_3C_ICAM1: BioMAP Diversity Plus: 3C Assay for Intercellular Adhesion Molecule 1 (ICAM1) Biomarker Activity (AID 2283003); details: primary human endothelial cells (HUVEC); actives raise or lower the signal
In short: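 Human vascular endothelial primary cells, 3C conditions, 24 h treatment. ICAM-1 by ELISA.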

[4] = BSK_3C_Proliferation: Cell Proliferation Assessment in the BioMAP Diversity Plus: 3C Assay (AID 2283006); details: primary human endothelial cells (HUVEC);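 as to AC50: potency may reflect either rise or fall in cell number versus DMSO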
In short: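 Proliferation of human vascular endothelial primary cells after 48 h dosing, quantified as SRB-stained protein at 560 nm relative to DMSO.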

[5] = molecular target: Nuclear receptor subfamily 1 group I member 2 (Homo sapiens) (UniProt O75469); experiment: ATG_PXR_TRANS: Attagene TRANS-FACTORIAL HepG2 Assay for human Pregnane X Receptor (PXR) (AID 2283008; active = hit-call score of the fitted dose curve at least 0.9, where 1 is the maximum)
Chain of Nuclear receptor subfamily 1 group I member 2 (Homo sapiens) (O75469 whole entry, looked up, the tested form may be a part): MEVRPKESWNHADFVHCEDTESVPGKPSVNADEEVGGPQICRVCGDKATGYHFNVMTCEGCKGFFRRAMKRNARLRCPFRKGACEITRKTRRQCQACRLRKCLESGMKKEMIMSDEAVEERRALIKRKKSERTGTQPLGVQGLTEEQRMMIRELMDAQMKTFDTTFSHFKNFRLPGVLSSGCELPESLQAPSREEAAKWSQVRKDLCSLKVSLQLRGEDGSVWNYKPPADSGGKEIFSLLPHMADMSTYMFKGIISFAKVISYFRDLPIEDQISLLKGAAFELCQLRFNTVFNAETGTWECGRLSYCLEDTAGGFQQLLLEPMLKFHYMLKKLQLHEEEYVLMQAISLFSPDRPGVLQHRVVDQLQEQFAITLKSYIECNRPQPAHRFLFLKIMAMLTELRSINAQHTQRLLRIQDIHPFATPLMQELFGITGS
In short: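 Fluorescence intensity of FAM-labelled, HpaI-digested reporter amplicons, separated by capillary electrophoresis, quantifies induction. HepG2 cells with PXR-Gal4 trans-reporter system were exposed 24 h; DMSO defines baseline.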

[6] = molecular target: human Retinoic Acid Receptor gamma (RARg), RARG (gene 5916) (UniProt P13631); experiment: ATG_RARg_TRANS: Attagene TRANS-FACTORIAL HepG2 Assay for human Retinoic Acid Receptor gamma (RARg) (AID 2283009; active = hit-call score of the fitted dose curve at least 0.9, where 1 is the maximum)
Chain of human Retinoic Acid Receptor gamma (RARg), RARG (gene 5916) (P13631 whole entry, looked up, the tested form may be a part): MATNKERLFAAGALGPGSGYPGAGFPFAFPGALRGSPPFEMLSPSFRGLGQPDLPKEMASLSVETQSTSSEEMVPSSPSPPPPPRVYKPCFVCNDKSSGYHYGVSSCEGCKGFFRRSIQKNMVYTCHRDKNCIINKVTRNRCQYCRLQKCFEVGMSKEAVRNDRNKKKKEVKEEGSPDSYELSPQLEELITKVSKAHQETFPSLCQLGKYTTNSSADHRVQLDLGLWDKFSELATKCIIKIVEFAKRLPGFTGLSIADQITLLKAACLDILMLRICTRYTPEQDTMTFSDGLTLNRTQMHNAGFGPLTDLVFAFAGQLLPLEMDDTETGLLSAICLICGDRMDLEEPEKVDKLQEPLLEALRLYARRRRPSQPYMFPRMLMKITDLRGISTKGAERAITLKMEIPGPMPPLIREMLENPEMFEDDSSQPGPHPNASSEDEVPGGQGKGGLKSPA
In short: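 HepG2, RARg-GAL4 TRANS system, 24 h exposure; reporter mRNA by RT-PCR + CE fluorescence; increase over DMSO.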

[7] = molecular target: human RAR-related Orphan Receptor gamma (RORg), RORC (gene 6097) (UniProt P51449); experiment: ATG_RORg_TRANS: Attagene TRANS-FACTORIAL HepG2 Assay for human RAR-related Orphan Receptor gamma (RORg) (AID 2283011; active = hit-call score of the fitted dose curve at least 0.9, where 1 is the maximum)
Chain of human RAR-related Orphan Receptor gamma (RORg), RORC (gene 6097) (P51449 whole entry, looked up, the tested form may be a part): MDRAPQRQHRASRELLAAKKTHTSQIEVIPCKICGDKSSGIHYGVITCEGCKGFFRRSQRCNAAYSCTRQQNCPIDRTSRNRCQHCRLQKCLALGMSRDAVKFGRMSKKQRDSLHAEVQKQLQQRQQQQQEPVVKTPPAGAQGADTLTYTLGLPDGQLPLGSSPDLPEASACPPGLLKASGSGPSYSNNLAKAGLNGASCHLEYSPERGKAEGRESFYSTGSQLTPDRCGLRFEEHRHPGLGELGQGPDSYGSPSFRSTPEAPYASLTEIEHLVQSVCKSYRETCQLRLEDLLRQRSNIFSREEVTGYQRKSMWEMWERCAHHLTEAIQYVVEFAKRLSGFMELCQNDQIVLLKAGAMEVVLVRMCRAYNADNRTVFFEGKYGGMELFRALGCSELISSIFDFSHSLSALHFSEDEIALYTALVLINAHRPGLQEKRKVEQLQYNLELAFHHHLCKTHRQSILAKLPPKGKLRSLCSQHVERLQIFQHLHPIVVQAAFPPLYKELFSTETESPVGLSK
In short: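 HepG2 cells transiently transfected with GAL4-UAS reporter units and chimeric RORg-Gal4 construct; after 24 h chemical exposure, reporter mRNA measured by RT-PCR with fluorescent capillary electrophoresis, gain of signal fitted against DMSO.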

[8] = molecular target: human Thyroid Receptor alpha (THRa1), THRA (gene 7067) (UniProt P10827); experiment: ATG_THRa1_TRANS: Attagene TRANS-FACTORIAL HepG2 Assay for human Thyroid Receptor alpha (THRa1) (AID 2283014; active = hit-call score of the fitted dose curve at least 0.9, where 1 is the maximum)
Chain of human Thyroid Receptor alpha (THRa1), THRA (gene 7067) (P10827 whole entry, looked up, the tested form may be a part): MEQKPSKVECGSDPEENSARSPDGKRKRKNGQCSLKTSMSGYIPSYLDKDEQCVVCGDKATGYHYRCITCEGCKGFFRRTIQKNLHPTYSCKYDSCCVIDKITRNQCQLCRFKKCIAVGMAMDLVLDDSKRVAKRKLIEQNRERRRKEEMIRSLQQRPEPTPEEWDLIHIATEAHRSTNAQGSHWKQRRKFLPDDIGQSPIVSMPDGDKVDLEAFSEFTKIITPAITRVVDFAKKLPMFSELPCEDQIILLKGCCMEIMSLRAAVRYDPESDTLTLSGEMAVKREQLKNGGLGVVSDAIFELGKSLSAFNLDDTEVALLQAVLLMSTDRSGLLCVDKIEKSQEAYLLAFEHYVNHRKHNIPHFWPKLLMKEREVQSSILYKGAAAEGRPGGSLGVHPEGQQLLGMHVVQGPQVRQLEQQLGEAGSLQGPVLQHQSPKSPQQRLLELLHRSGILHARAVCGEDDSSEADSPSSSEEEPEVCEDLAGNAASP
In short: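 HepG2 cells transiently transfected with chimeric NR-Gal4 and GAL4-UAS reporter units, dosed 24 h. Reporter mRNA quantified by RT-PCR, fluorescent labeling, HpaI digestion and capillary electrophoresis; gain-of-signal fit versus DMSO.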

[9] = read-out: E-selectin (Homo sapiens) (UniProt P16581); experiment: BSK_3C_Eselectin: BioMAP Diversity Plus: 3C Assay for Eselectin Biomarker Activity (AID 2283015); details: primary human endothelial cells (HUVEC); actives raise or lower the signal
In short: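 Primary human umbilical vein endothelial cells (3C system), read 24 h after compound addition; E-selectin measured by ELISA. Bidirectional curve fitting against DMSO baseline; cytotoxicity by parallel SRB total-protein staining.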

[10] = read-out: Interleukin-1 alpha (IL1a), IL1A (gene 3552); experiment: BSK_BE3C_IL1a: BioMAP Diversity Plus: BE3C Assay for Interleukin-1 alpha (IL1a) Biomarker Activity (AID 2283016); details: primary human bronchial epithelial cells; actives raise or lower the signal
In short: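 Cultures of primary human bronchial epithelial cells receive test chemical. After 24 h, IL-1a is quantified by ELISA, while parallel wells are fixed in TCA and SRB-stained for total protein. Changes in either direction are fitted relative to DMSO.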

[11] = read-out: Monocyte Chemoattractant Protein-1 (MCP1), CCL2 (gene 6347); experiment: BSK_3C_MCP1: BioMAP Diversity Plus: 3C Assay for Monocyte Chemoattractant Protein-1 (MCP1) Biomarker Activity (AID 2283017); details: primary human endothelial cells (HUVEC); actives raise or lower the signal
In short: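 Human umbilical vein endothelial cells (3C system) exposed to chemicals for 24 h; MCP-1 quantified by ELISA against the DMSO baseline with bidirectional fitting, and parallel SRB staining used to assess cytotoxicity.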

[12] = read-out: Monocyte Chemoattractant Protein-1 (MCP1), CCL2 (gene 6347); experiment: BSK_4H_MCP1: BioMAP Diversity Plus: 4H Assay for Monocyte Chemoattractant Protein-1 (MCP1) Biomarker Activity (AID 2283018); details: primary human endothelial cells (HUVEC); actives raise or lower the signal
In short: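 Readout: MCP-1 ELISA on compound-treated HUVEC, sampled 24 h post-dosing. Baseline and negative control DMSO; bidirectional fit. Overt toxicity checked alongside by sulforhodamine B protein staining at time of biomarker measurement.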

[13] = read-out: Human Leukocyte Antigen - DR isotype (HLADR), HLA-DRA (gene 3122); experiment: BSK_3C_HLADR: BioMAP Diversity Plus: 3C Assay for Human Leukocyte Antigen - DR isotype (HLADR) Biomarker Activity (AID 2283019); details: primary human endothelial cells (HUVEC); actives raise or lower the signal
In short: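 HUVEC monoculture, HLA-DR measured by ELISA 24 h after chemical dosing. Fitted bidirectionally against DMSO baseline; parallel SRB staining assessed cytotoxicity, with 3C proliferation read by SRB at 48 h.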

[14] = molecular target: human Peroxisome Proliferator-activated Receptor delta (PPARd), PPARD (gene 5467) (UniProt Q03181); experiment: ATG_PPARd_TRANS: Attagene TRANS-FACTORIAL HepG2 Assay for human Peroxisome Proliferator-activated Receptor delta (PPARd) (AID 2283002; active = hit-call score of the fitted dose curve at least 0.9, where 1 is the maximum)
Chain of human Peroxisome Proliferator-activated Receptor delta (PPARd), PPARD (gene 5467) (Q03181 whole entry, looked up, the tested form may be a part): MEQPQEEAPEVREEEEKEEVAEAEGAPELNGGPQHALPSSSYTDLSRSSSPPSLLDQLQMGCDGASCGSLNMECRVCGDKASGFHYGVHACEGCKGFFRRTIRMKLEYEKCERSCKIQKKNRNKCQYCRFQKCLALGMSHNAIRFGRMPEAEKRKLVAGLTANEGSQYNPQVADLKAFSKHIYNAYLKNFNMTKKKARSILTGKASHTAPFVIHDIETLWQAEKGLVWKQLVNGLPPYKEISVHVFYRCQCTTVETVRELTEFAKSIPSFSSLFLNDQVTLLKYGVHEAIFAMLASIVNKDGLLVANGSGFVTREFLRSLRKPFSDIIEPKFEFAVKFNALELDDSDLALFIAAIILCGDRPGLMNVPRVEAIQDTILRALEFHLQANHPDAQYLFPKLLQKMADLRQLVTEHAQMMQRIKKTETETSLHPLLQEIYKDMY
In short: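 Read-out is induced reporter mRNA, quantified by RT-PCR with fluorescent labelling and capillary electrophoresis after 24 h dosing. Cells are HepG2 transiently carrying multiple GAL4-UAS reporter units driven by exogenous NR-GAL4 chimeras; DMSO serves as baseline.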

[15] = molecular target: human Retinoic Acid Receptor beta (RARb), RARB (gene 5915) (UniProt P10826); experiment: ATG_RARb_TRANS: Attagene TRANS-FACTORIAL HepG2 Assay for human Retinoic Acid Receptor beta (AID 2283004; active = hit-call score of the fitted dose curve at least 0.9, where 1 is the maximum)
Chain of human Retinoic Acid Receptor beta (RARb), RARB (gene 5915) (P10826 whole entry, looked up, the tested form may be a part): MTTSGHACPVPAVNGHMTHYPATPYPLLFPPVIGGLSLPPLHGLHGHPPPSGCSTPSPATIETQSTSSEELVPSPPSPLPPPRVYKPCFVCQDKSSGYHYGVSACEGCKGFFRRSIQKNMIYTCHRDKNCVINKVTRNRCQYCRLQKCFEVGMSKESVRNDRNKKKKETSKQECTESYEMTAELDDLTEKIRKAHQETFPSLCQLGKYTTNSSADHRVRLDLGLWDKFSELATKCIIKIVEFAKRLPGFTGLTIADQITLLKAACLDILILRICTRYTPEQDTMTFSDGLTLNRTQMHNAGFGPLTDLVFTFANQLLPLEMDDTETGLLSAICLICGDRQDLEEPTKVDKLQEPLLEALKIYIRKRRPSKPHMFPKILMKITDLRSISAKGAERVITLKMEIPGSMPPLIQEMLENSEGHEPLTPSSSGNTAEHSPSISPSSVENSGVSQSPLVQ
In short: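 HepG2 cells were transiently transfected with GAL4-UAS reporter units that report activity of exogenous chimeric NR-Gal4 proteins, then exposed to compound for 24 h. Reporter mRNA was quantified by RT-PCR with capillary electrophoresis fluorescence, as gain of signal over DMSO.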

[16] = molecular target: Retinoic acid receptor alpha (Homo sapiens) (UniProt P10276); experiment: ATG_RARa_TRANS: Attagene TRANS-FACTORIAL HepG2 Assay for human Retinoic Acid Receptor alpha (RARa) (AID 2283005; active = hit-call score of the fitted dose curve at least 0.9, where 1 is the maximum)
In short: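 Reporter transcripts, measured by RT-PCR with fluorescent labeling and capillary electrophoresis after 24 h dosing, reflect activity of an exogenous human RARa–GAL4 fusion in transiently transfected HepG2. Fitted for increase relative to DMSO.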

[17] = molecular target: human RAR-related Orphan Receptor beta (RORb), RORB (gene 6096) (UniProt Q92753); experiment: ATG_RORb_TRANS: Attagene TRANS-FACTORIAL HepG2 Assay for human RAR-related Orphan Receptor beta (RORb) (AID 2283010; active = hit-call score of the fitted dose curve at least 0.9, where 1 is the maximum)
In short: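 In this TRANS-format test, human HepG2 cells express chimeric NR-Gal4 fusion proteins driving GAL4-UAS reporters. After 24 h dosing, reporter transcripts are measured by fluorescent RT-PCR/capillary electrophoresis, with DMSO as negative control.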

[18] = molecular target: human Retinoid X Receptor beta (RXRb), RXRB (gene 6257) (UniProt P28702); experiment: ATG_RXRb_TRANS: Attagene TRANS-FACTORIAL HepG2 Assay for human Retinoid X Receptor beta (RXRb) (AID 2283013; active = hit-call score of the fitted dose curve at least 0.9, where 1 is the maximum)
Chain of human Retinoid X Receptor beta (RXRb), RXRB (gene 6257) (P28702 whole entry, looked up): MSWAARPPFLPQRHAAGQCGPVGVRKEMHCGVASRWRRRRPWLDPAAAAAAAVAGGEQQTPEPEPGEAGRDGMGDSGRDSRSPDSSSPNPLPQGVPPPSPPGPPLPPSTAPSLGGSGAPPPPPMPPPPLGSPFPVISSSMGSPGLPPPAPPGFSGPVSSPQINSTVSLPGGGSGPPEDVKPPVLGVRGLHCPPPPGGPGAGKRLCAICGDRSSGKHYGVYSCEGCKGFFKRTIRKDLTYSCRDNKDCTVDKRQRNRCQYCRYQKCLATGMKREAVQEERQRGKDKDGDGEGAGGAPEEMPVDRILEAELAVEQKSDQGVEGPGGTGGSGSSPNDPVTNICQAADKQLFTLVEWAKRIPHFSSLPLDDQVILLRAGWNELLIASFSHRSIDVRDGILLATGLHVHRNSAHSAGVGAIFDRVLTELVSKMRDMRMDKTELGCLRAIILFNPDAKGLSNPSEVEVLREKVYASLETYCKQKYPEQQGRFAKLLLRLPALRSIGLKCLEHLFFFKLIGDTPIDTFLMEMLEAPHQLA
In short: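 Multiplexed TRANS reporter assay in HepG2; 24 h dosing; reporter mRNA by RT-PCR/CE fluorescence; gain-of-signal relative to DMSO.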

[19] = molecular target: Peroxisome proliferator-activated receptor gamma (Homo sapiens) (UniProt P37231); experiment: ATG_PPARg_TRANS: Attagene TRANS-FACTORIAL HepG2 Assay for human Peroxisome Proliferator-activated Receptor-gamma (PPARg) (AID 2283007; active = hit-call score of the fitted dose curve at least 0.9, where 1 is the maximum)
Chain of Peroxisome proliferator-activated receptor gamma (Homo sapiens) (P37231 whole entry, looked up): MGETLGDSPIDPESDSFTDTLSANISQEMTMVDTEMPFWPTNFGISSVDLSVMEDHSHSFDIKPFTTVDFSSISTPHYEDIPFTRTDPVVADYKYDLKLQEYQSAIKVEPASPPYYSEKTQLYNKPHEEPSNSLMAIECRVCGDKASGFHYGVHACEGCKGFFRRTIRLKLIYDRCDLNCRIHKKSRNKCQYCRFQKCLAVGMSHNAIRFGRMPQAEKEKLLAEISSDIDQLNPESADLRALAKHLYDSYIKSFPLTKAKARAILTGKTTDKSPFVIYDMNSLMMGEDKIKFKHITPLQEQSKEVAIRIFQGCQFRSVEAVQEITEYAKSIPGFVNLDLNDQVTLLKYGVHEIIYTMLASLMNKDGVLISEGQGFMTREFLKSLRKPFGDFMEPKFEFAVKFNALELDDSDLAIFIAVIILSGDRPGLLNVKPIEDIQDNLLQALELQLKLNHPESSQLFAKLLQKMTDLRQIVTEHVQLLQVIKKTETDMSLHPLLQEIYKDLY
In short: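 Multiplexed reporter transcription units in HepG2, 24 h dosing, reporter transcripts quantified by fluorescent RT-PCR and capillary electrophoresis. Increase over DMSO scored.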

[20] = molecular target: Retinoic acid receptor RXR-alpha (Homo sapiens) (UniProt P19793); experiment: ATG_RXRa_TRANS: Attagene TRANS-FACTORIAL HepG2 Assay for human Retinoid X Receptor alpha (RXRa) (AID 2283012; active = hit-call score of the fitted dose curve at least 0.9, where 1 is the maximum)
Chain of Retinoic acid receptor RXR-alpha (Homo sapiens) (P19793 whole entry, looked up, the tested form may be a part): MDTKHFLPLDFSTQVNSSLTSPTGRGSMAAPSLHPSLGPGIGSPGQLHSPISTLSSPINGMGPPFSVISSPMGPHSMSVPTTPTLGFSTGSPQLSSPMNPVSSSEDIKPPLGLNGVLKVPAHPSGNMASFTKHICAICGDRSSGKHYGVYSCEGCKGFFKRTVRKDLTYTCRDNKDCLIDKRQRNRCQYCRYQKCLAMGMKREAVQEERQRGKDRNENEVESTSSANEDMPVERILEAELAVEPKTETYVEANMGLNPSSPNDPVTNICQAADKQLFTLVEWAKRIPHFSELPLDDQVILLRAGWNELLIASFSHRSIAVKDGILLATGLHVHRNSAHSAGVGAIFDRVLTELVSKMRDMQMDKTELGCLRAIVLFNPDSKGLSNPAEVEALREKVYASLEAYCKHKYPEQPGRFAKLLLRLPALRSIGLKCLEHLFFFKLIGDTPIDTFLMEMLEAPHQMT
In short: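 Cells (HepG2) carried transiently transfected GAL4-responsive reporter units. Following a 24 h chemical incubation, reporter mRNA induction was read via RT-PCR fragment analysis; DMSO served as negative control and baseline.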

Measured: AC50

Chain of E-selectin (Homo sapiens) (P16581 whole entry, looked up): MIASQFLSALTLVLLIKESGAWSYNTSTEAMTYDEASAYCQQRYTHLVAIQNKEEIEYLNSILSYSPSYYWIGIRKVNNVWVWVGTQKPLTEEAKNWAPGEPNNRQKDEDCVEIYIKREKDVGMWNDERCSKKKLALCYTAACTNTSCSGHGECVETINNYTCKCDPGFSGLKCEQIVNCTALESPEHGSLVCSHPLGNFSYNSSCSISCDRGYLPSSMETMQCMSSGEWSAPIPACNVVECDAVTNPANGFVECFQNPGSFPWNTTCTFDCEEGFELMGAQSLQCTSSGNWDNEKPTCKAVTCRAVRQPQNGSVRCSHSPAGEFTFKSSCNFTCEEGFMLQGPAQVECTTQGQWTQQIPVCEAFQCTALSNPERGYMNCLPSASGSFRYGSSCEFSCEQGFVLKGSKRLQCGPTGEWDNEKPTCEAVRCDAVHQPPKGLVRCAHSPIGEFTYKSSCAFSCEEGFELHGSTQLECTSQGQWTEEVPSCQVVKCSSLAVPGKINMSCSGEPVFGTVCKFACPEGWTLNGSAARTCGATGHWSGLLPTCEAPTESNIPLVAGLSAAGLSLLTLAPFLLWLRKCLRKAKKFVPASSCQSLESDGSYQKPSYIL

C=CC(=O)OCC(F)(F)C(F)(F)C(F)(F)COC(=O)C=C
active: [1] 9.89 µM and 8.33 µM | [3] 46.5 µM | [4] 8.32 µM and 9.46 µM | [9] 19.4 µM and 32.1 µM | [10] 23.2 µM and 17.5 µM | [11] 39.6 µM and 30 µM | [12] 30 µM and 8.24 µM | [13] 14 µM and 12.3 µM
inactive: [2] | [5] | [6] | [7] | [8]

NC(O)(C(F)(F)F)C(F)(F)F
inactive: [1] | [14] | [3] | [4] | [5] | [8] | [9] | [10] | [12] | [13]

Cc1cc(O)c(C(C)(C)C)cc1C(C)(C)C
active: [1] 4.12 µM | [3] 8.46 µM | [4] 2.36 µM | [5] 3.47 µM | [18] 2.58 µM | [9] 3.91 µM | [10] 4.77 µM | [12] 3.83 µM | [13] 3.17 µM
inactive: [14] | [15] | [16] | [6] | [17] | [7] | [8]

FC(F)(F)C(F)(F)C(F)(F)C(F)(F)C(F)(F)C(F)(F)CC[Si](Cl)(Cl)Cl
not listed: [7] | [8] | [11] | [14] | [16] | [17]
inactive: all other assays above

CCn1c2ccccc2c2ccccc21
active: [5] 10.3 µM | [18] 13.3 µM
inactive: [2] | [14] | [15] | [16] | [19] | [6] | [20] | [8]

CC(C)(C)C(=O)C1C(=O)c2ccccc2C1=O
active: [19] 28 µM | [5] 22.4 µM
inactive: [2] | [14] | [15] | [16] | [6] | [7] | [20]

CCOC(=O)CC(=O)C(F)(F)C(F)(F)F
inactive: [1] | [3] | [4] | [19] | [5] | [6] | [20] | [9] | [10] | [12] | [13]

O=C(F)C1(F)C(F)(F)C(F)(F)C(F)(F)C(F)(F)C1(F)F
inactive: [1] | [14] | [3] | [15] | [16] | [4] | [9] | [10] | [11] | [12] | [13]

CCN(CC)c1ccc(C=O)cc1
inactive: [1] | [14] | [3] | [4] | [17] | [8] | [9] | [10] | [12] | [13]
active: [5] 27.7 µM
